Bioassay records deposited in PubChem by National Center for Advancing Translational Sciences (NCATS).
Only some compounds are listed: those with a hit (about 21% of all), similar ones and a draw of the others.
ClpP mod = qHTS Assay for Activators of ClpP. ATP-dependent Clp protease proteolytic subunit (Bacillus subtilis (strain 168)), P80244. purified B. subtilis ClpP, FRET peptide cleavage, 20 min. Potency, µM (series often up to 57.5 µM), for the others: at the highest dose activity change, negative = active. hit rate 1.9% among 340,000. AID 651965, 2013; active means well fitted falling curve with a large enough effect; inconclusive means small, poorly fitted or top-dose-only effect; inactive means no such curve, though single readings can be large or run the other way; further: potency means the concentration at half of the fitted maximal effect; the source files actives as falling curves though it sought activators and does not explain the sign; nearly all actives have a fitted effect of over 65% in size
Target sequence (P80244 whole entry, looked up): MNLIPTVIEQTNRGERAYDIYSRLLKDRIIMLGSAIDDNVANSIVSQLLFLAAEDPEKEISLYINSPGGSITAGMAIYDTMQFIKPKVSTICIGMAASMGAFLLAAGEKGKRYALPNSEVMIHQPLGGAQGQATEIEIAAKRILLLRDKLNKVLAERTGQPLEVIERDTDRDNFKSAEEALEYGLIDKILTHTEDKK
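Purified B. subtilis ClpP, 10 microg/mL final in Tris/HCl pH8 with KCl, BSA, glycerol and Tween-20, cleaved an Abz/nitrotyrosine-quenched decapeptide. Fluorescence (ex 320, em 430) was read at 0 and 20 min at room temperature. Delta was normalized to 5.8 microM ADEP and DMSO/no-enzyme controls.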
TDP1 cell noCPT = qHTS for Inhibitors of human tyrosyl-DNA phosphodiesterase 1 (TDP1): qHTS in cells in absence of CPT | DT40 Tdp1-/- hTDP1 cells, no CPT, ATP luminescence, 48 h | Potency, µM (highest dose often 46.2 µM), inactives show top-dose activity change, negative = growth inhibition, most hits filed as inhibitors | hit rate 15% among 420,000; further: potency means the concentration at half of the fitted maximal effect; on the % scale 0 is the no-effect control and ±100 the full control effect; nearly all actives have a fitted effect of over 55% in size
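A cellular qHTS used chicken DT40 cells lacking endogenous Tdp1 but carrying stably transfected human TDP1. Compounds were applied without camptothecin, and cell growth kinetics were judged by ATP-dependent luminescence after ≥48 hr.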
DRD3 agonist = qHTS of D3 Dopamine Receptor Agonist: qHTS; AID 652048, 2013; max activation, %; D(3) dopamine receptor (Homo sapiens), P35462; D3R DiscoveRx beta-arrestin cells, luminescence, 90 min; hit rate 0.58% among 410,000; in the data active means max activation above about 30%; further: 0% is about no effect
Target sequence (P35462 whole entry, looked up): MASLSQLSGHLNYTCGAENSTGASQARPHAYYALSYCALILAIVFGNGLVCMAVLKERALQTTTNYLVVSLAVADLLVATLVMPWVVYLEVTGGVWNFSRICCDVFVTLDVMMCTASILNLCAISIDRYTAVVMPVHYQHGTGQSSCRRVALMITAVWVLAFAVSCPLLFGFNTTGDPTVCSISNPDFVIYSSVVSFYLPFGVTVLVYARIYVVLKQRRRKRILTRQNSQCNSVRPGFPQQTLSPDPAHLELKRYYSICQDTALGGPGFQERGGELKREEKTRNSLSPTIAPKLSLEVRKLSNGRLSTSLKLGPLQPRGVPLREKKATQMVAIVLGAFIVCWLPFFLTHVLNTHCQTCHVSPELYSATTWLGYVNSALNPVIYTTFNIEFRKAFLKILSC
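Cells at 1500/well, incubated overnight, then treated with pinned compounds (dopamine as control) for 90 min at 37 degrees C. DiscoveRx reagent added for 30 - 60 minutes at room temperature; luminescence read.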
IL-1B inflam inh = qHTS for Inhibitors of Inflammasome Signaling: IL-1-beta AlphaLISA Primary Screen; activity change, % at 57.5 µM; AID 743279, 2014; hit rate 4.7% among 360,000; THP-1 LPS/ATP IL-1B secretion, AlphaLISA, 16 h; hits give low values; in the data active means activity change below about -50%; inconclusive means mostly about -30% to -49%; further: on the % scale 0 is the no-effect control and ±100 the full control effect
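Secreted IL-1B measured by AlphaLISA bead assay after 16 h compound exposure of THP-1 cells; compounds (final up to 57.5 uM) added 1 h before LPS (250 ng/mL) and ATP (1.25 mM) stimulation; lower signal means less secretion.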
TDP1 cell CPT = qHTS for Inhibitors of human tyrosyl-DNA phosphodiesterase 1 (TDP1): qHTS in cells in presence of CPT | chicken DT40 Tdp1-/-;hTDP1 cells + 20 nM CPT, ATP luminescence, 48 h | Potency, µM (highest dose often 46.2 µM), without a hit: at the highest dose activity change, negative = growth inhibition, usual class: inhibitors | hit rate 12% among 420,000 | AID 686979, 2013; further: potency means the concentration at half of the fitted maximal effect; on the % scale 0 is the no-effect control and ±100 the full control effect; nearly all actives have a fitted effect of over 55% in size
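Chicken DT40 Tdp1-/- cells stably complemented with human TDP1 were seeded at 400 cells/well in medium containing 20 nM camptothecin, exposed to pin-transferred compounds, and grown at 37 °C for at least 48 hr. Viability was read as ATP luminescence.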
D3 antag = qHTS of D3 Dopamine Receptor Antagonist: qHTS; D(3) dopamine receptor (Homo sapiens), P35462; D3R cells, DiscoveRx beta-arrestin luminescence, antagonist mode; hits give low values; max response, negative = inhibition, %; hit rate 2.5% among 360,000; AID 652054, 2013; in the data active means max response below about -50%; inconclusive means no clear call, values can overlap the other calls; further: on the % scale 0 is the no-effect control and ±100 the full control effect
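Cells plated overnight at 1500 cells/well, then exposed to library compounds with dopamine controls for 90 minutes at 37 degrees C. DiscoveRx reagent added for 30–60 minutes at room temperature; luminescence read, quantitative HTS format.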
Numbers without * were called inactive; ? = inconclusive; / = no result given; ! = a repeat was not active; [ ] = dose if it differs, or a comment. Unless noted, the call rests on the fitted dose curve; in most records, active means well fitted inhibition curve with a large enough effect; inconclusive means small, poorly fitted or top-dose-only effect; inactive means flat fitted curve, though single readings scatter.

SMILES	ClpP mod	TDP1 cell noCPT	DRD3 agonist	IL-1B inflam inh	TDP1 cell CPT	D3 antag
CCOc1ccc(S(=O)(=O)N2CCCC(C(=O)Nc3cccc(C)c3)C2)cc1 (centres undefined)	1%	?	-16	-18	?	-8
Cc1cc(F)ccc1S(=O)(=O)N(C(=O)c1ccncc1)c1ccc(OC(=O)c2ccncc2)cc1	/	15µM*	-6	-27	23µM*	-23
O=S(=O)(Nc1nc2ccc(Cl)cc2s1)c1cccs1	/	-17%	3	21	?	-14
Cc1cc(C)n(-c2nc(C)c(C)c(=O)n2CC(=O)Nc2ccc(OC(F)(F)F)cc2)n1	3%	18µM*	-19	/	15µM*	/
CC(C)c1nc2scc(-c3ccc(Cl)cc3)c2c(=O)n1N	-1%	?	10	-19	26µM*	53
COc1cc(NC(=O)c2cnc(N)o2)cc(C(=O)Nc2cccc(C(F)(F)F)c2)c1	-3%	13µM*!	2	-21	21µM*!	18
COc1cccc(-c2cnc(C(O)c3cc(F)cc(Cl)c3)[nH]2)c1 (centres undefined)	-4%	?	7	-5	?	0
O=C(CSc1nc2c(c(=O)[nH]1)CCC2)Nc1ccccc1C(F)(F)F	-4%	-2%	2	/	8%	/
Cc1ccc(Nc2nc3ccccc3c3nncn23)c(Cl)c1	-1%	-25%	-6	/	-24%	/
C[C@H]1CN([C@@H](C)CO)C(=O)c2cc(NC(=O)NC3CCCCC3)ccc2O[C@H]1CN(C)C(=O)Nc1ccc(C(F)(F)F)cc1	-11%	?	1	-19	?	26
COc1ccc(S(=O)(=O)N2CCOCC2)cc1Br	/	-8%	0	7	13%	11
CC(C(=O)Nc1ccc(Cl)cc1)N1C(=O)NC2(CCCC2)C1=O (centres undefined)	/	21µM*	6	-12	?	3
COc1ccc(NC(=O)c2cc(C3CCCCN3C(=O)C3CCCCC3)on2)c(C)c1 (centres undefined)	-2%	?	0	-14	?	-15
COC(=O)CC1C(=O)NCCN1C(=O)CN1Cc2ccccc2OC(c2ccccc2)C1 (centres undefined)	/	-14%	/	/	-5%	/
O=C(Cn1cnc(Cl)c1Cl)c1ccc(F)cc1	/	?	-7	2	15%	-5
CCOC(=O)Nc1nnc(-c2cccc(OC)c2)s1	7%	-24%	6	-7	-25%	5
CCOc1ccccc1N1CC(c2nc3ccccc3n2CCOc2ccc(C(C)(C)C)cc2)CC1=O (centres undefined)	-21%	?	5	/	?	/
CCc1c(C)sc(NC(=S)N2CCN(CC)CC2)c1C(=O)OC	/	?	-18	-56*	?	-22
Cc1nn(-c2ccccc2)c2c1/C(=N/O)CC(C)(C)C2	-3%	-15%	5	-7	3%	6
CCCCOC(=O)Nc1nnc(/C=C/c2ccc(OC)cc2)s1	32µM*	?	12	-2	?	1
Cc1nc2c(cnn2-c2ccccc2Cl)c(=O)n1-c1ccc(C(C)C)cc1	1%	21µM*	-6	17	?	2
CCn1c(Cl)c(C=O)s/c1=N\S(=O)(=O)c1ccccc1	-7%	0.37µM*	-24	-3	0.82µM*	-122*
COc1cc2c(cc1OC)CN(C(=O)c1cc(COc3ccccc3SC)on1)CC2	-10%	?	3	0	?	7
CC(OC(=O)c1c[nH]c2ccccc12)C(=O)N1CCCC1 (centres undefined)	2%	-26%	0	-6	-1%	14
COc1cccc(CN(C)C(=O)[C@@H](NC(=O)c2ccc(C)cc2)C(C)C)c1	/	21µM*	-15	-20	21µM*	1
SMILES	ClpP mod	TDP1 cell noCPT	DRD3 agonist	IL-1B inflam inh	TDP1 cell CPT	D3 antag
COc1ccc(NC(=O)CN(C)C(=O)CSc2ccc(Br)cc2)cc1	1%	?	-5	20	-26%	-9
CN1CCN(c2nc3ccccn3c(=O)c2C=O)CC1	-2%	-4%	-22	5	11%	-16
OC[C@@H]1CCC[C@@H](n2cnc3c(=S)nc[nH]c32)O1	-3%	-12%	/	/	?	/
O=C(CN1C(=O)C2(SCC(=O)N2c2cccc(F)c2)c2ccccc21)NCc1ccccc1Cl (centres undefined)	-1%	21µM*	-5	/	?	/
Fc1ccc(NC(=S)Nc2ccc(Br)cc2)cc1	28µM*	9.2µM*	-8	-93*	8.2µM*	-19
O=C(CC(c1ccccc1)c1ccccc1)Nc1ccncc1	/	?	1	-7	?	3
O=C(CCCN1C(=O)/C(=C\c2cccs2)SC1=S)Nc1ccccn1	/	16µM*	4	9	?	-1
O=C(OC1Cc2c(O)cc(O)cc2OC1c1cc(O)c(O)c(O)c1-c1c(C2Oc3cc(O)cc(O)c3CC2O)cc(O)c(O)c1O)c1cc(O)c(O)c(O)c1 (centres undefined)	/	-4%	/	/	?	/
CCOC(=O)c1cnc2ccc(C(=O)OC)cc2c1Nc1ccc(N2CCOCC2)cc1	-2%	12µM*	-2	/	10µM*	/
COc1cc2c(cc1NC(=O)COc1ccc(Br)c(C)c1)oc1ccccc12	-18%	1%	10	/	1%	/
CCn1c2ccccc2c2cc(NC(=O)CNCc3ccccc3OC)ccc21	/	5.8µM*	-19	6	5.2µM*	-19
CC1=CC(C)(C)N2C(=O)C3(SCC(=O)N3c3ccc(O)cc3)c3cc(C)cc1c32 (centres undefined)	0%	-1%	-1	36	-5%	30
COc1ccccc1CNc1nc2cc(-c3ccc(OC)c(OC)c3)sc2c(=O)n1C	5%	16µM*	24	-19	23µM*	103
CCC(C)COC(=O)C(C#N)c1nc2ccccc2nc1N1CCCCC1 (centres undefined)	5%	16µM*	2	-28	?	-26
COc1cccc(/C=C/C(=O)OCC(=O)c2ccc(C)c(C)c2)c1OC	4%	26µM*	9	-5	-28%	9
O=C(CN1CCN(CC(=O)Nc2ccccc2Cl)CC1)NCC1(N2CCCCC2)CCCCC1	6%	21µM*	1	-8	?	0
CC1(C)C(=O)Nc2ccccc2N1C(=O)COC(=O)CNS(=O)(=O)c1ccc(F)c(F)c1F	1%	-3%	0	-22	-16%	1
CC(=O)C1=C(C)NC(SCC(=O)c2ccc(Cl)cc2)=C(C#N)C1CC(C)C (centres undefined)	25µM*	?	-1	-3	-23%	1
CC(C1CC1)N(C(=O)c1ccccc1[N+](=O)[O-])c1ccccc1 (centres undefined)	/	8.2µM*	-13	-14	21µM*	5
CC(C)CC(=O)N1CCC(O)(CS(=O)(=O)Cc2ccc(Cl)cc2)CC1	-3%	-1%	1	-1	-29%	15
